Screens: PubChem BioAssay, several laboratories
Compounds with a hit are over-represented: about 4.4% of the library has one in this group of screens.
TIM10 inh: growth inhibitors of TIM10 yeast strain. S. cerevisiae TIM10 strain growth, BacTiter-Glo luminescence, 24 h. inhibition, % at 10 µM. 330,000 compounds, 1.4% hits;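 active = inhibition of 40% or more at the single tested concentration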;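 also: wild-type TIM10 isogenic control strain grown at permissive 25 °C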
tim23-1 inh: growth inhibitors of tim23-1 mutant yeast; S. cerevisiae tim23-1 growth, BacTiter-Glo luminescence, 24 h; inhibition, % at 20 µM; 330,000 compounds, 1.3% hits;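 active = growth inhibition of the mutant yeast at or above 50%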;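 also: temperature-sensitive mutant grown at 25 °C; plate controls were DMSO-treated mutant yeast for no effect and medium wells lacking yeast for full effect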
tim10-1 inh: tim10-1 yeast growth inhibition; S. cerevisiae tim10-1 ts strain growth, BacTiter-Glo, 24 h; inhibition, % at 20 µM; 330,000 compounds, 2.2% hits;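 active = inhibition of at least 40%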;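 also: mutant grown at 25 °C; 0% = DMSO wells with yeast and 100% = wells holding no yeast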
SUMO Mot1 rescue: blocks SUMOylation pathway, rescuing yeast Mot1-301 growth; S. cerevisiae Mot1-301 growth rescue, ATP luminescence, 38.5C; percent above DMSO median, 100 means doubled; growth rescue, % at 18.8 µM; 320,000 compounds, 1% hits;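 active = every valid replicate shows activation above 250% relative to neutral control wells; inactive = the rest, any valid replicate at or below 250%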;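 also: OY570 slx delta 5 strain wells were the positive control but not used for scaling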
PfHsp90 set2: reduces growth (ATP signal) of yeast expressing P. falciparum Hsp90; S. cerevisiae expressing PfHsp90, BacTiter-Glo ATP, 48 h; yeast lacking PDR1 and PDR3 efflux regulators; inhibition, % at 9.4 µM; 310,000 compounds, 0.32% hits;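 active = every replicate shows inhibition above about 80%, whatever the replicate mean, limit read from the data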;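 also: 0% = DMSO neutral controls and 100% = 20 µM radicicol positive controls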
Mot1 SUMO dose: SUMO pathway inhibitors in yeast Mot1-301 growth. shares compounds with SUMO Mot1 rescue. S. cerevisiae Mot1-301 galactose growth, ATP luminescence, 24 h; -100 = growth of slx-deleted rescue strain. growth activity, percent, % at 42 µM. 2,300 tested, under 10 active. AID 493004;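 active = Signal drops as the depositor expects, and the fitted half-maximal dose is no more than ten times the top valid tested dose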;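 also: more negative values mean stronger growth rescue toward the control strain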
* = called active by the depositor; nt = no result shown; + = active, no number; [ ] = dose if it differs, or a comment.

SMILES	TIM10 inh	tim23-1 inh	tim10-1 inh	SUMO Mot1 rescue	PfHsp90 set2	Mot1 SUMO dose
CC(=O)OCCN(CCCn1c(-c2ccncc2)nc2ccccc21)c1nc(CN2CCCCC2)cs1	-8	-16	-30	-6	-5	nt
Cc1ccc(C)c(NC(=O)C2CCCN(S(=O)(=O)c3cccnc3)C2)c1 (centres undefined)	-1	-5	-1	-2	-6	nt
Cc1cc(NC(=O)c2ccccc2F)n(C(C)(C)C)n1	-6	11	6	+	5	0
O=C(O)CCC(=O)Nc1cccc(C(=O)Nc2ccc(Br)cc2)c1	-8	9	4	796*	-13	0
O=C(O)c1cn(Cc2ccccn2)c(=O)c2ccccc12	0	-5	1	+	-27	0
COc1cc(CN2CCCC(CO)(Cc3cccc(Cl)c3)C2)cc2c1OCO2 (centres undefined)	2	18	2	+	-6	1
C/C(=N\NC(=O)c1ccccc1)c1ccccc1F	2	8	9	-10	nt	nt
O=C(NCC1CCCO1)c1nn2c(C(F)(F)F)cc(-c3cc(Br)cs3)nc2c1Br (centres undefined)	5	5	-7	472*	-9	0
Cc1ccc(Sc2ccc(CN3CCCC3)cc2[N+](=O)[O-])cc1	6	18	17	nt	23	nt
O=C(/C=C/c1ccc(Br)cc1)c1ccco1	-2	-11	11	97	-2	nt
C=C(C)Cn1c(SCC(=O)N/N=C/c2ccccc2OCC(=O)O)nnc1-c1ccc(Br)cc1	-7	14	-6	572*	-6	0
CCOC(=O)C1CCN(C(=O)c2cccc(S(=O)(=O)NCc3ccccc3)c2)CC1	10	14	11	-3	-1	nt
N#C/C(=C\c1c(N(Cc2ccccc2)Cc2ccccc2)nc2ccccn2c1=O)C(N)=O	9	10	19	nt	-17	0
COc1cc(-c2nnc(SCC#CCO)o2)cc(OC)c1OC	7	5	16	967*	nt	1
N#C/C(=C\c1ccc2c(c1)OCCO2)C(=O)Nc1nccs1	13	41	-1	-1	-94	nt
CCOC(=O)C1CC(c2ccccc2)=NNC1=O (centres undefined)	-5	1	-5	504*	5	0
CCOC(=O)N1CCN(S(=O)(=O)c2ccc(C(=O)N(CCCN(C)C)c3nc4ccc(Cl)cc4s3)cc2)CC1	20	13	19	142	-7	nt
CC(C)NC(=O)NC(=O)COC(=O)CCCSc1nc2ccccc2s1	13	31	27	505*	-38	0
COC(=O)c1ccccc1NC(NC(=O)c1ccco1)C(=O)c1ccccc1 (centres undefined)	3	7	17	449*	nt	-1
S=C(NCCN1CCOCC1)N/N=C/c1cccs1	12	-3	-2	2	-11	nt
Cc1cc(C)n2nc(SC(C)C(=O)Nc3ccccc3F)nc2n1 (centres undefined)	-13	-6	-18	-13	5	nt
CC(=O)c1ccc(S(=O)(=O)N2CCN(C(=O)CCC3CCCC3)CC2)cc1	16	8	29	nt	-4	nt
O=S(=O)(NCc1ccco1)c1ccc2ccccc2c1	3	16	9	430*	-23	0
Cc1ccccc1-c1nnc(SCc2ccc(F)cc2)o1	17	24	23	+	-10	-1
CN(c1ccccc1C(=O)N1CCN(Cc2ccc3c(c2)OCO3)CC1)S(C)(=O)=O	6	3	-1	+	-2	0
SMILES	TIM10 inh	tim23-1 inh	tim10-1 inh	SUMO Mot1 rescue	PfHsp90 set2	Mot1 SUMO dose
O=C(NNC(=O)c1ccccc1O)c1ccco1	-11	4	-13	+	-18	0
Cc1c(N2C(=O)/C(=C/c3cccc4ccccc34)SC2=S)c(=O)n(-c2ccccc2)n1C	22	19	11	-10	18	nt
CC(C)OC(=O)CSc1nc(N)c(C#N)c(-c2cccs2)c1C#N	6	10	16	-1	nt	nt
Cc1ccc(NC(=O)Cn2nc(C)c3ccccc3c2=O)cc1	-21	0	-20	369*	30	0
Oc1ccc(Cl)cc1C=Nc1ccccc1Br	-2	7	1	-21	-2	nt
CCOC(=O)c1cc(C#N)c(Oc2ccccc2OC)nc1-c1ccccc1	19	34	28	+	-6	0
Cc1ccc2nc(/C(C#N)=C\c3cc(O)ccc3[N+](=O)[O-])[nH]c2c1	-1	8	-7	503*	12	0
Cc1ccc(C)c(S(=O)(=O)N2CCN(C(=O)CCNS(=O)(=O)c3ccccc3)CC2)c1	2	5	-2	156	-7	nt
CC(C)C(NS(=O)(=O)c1ccc2c(c1)C(C)(C)C(=O)N2C)C(=O)NCc1ccccc1Cl (centres undefined)	-2	14	16	-10	-1	nt
O=C(O)CCCC(=O)OCc1c(-c2ccccc2)ncc2ccccc12	-4	4	-4	-21	12	nt
O=C(COc1ncnc2ccccc12)Nc1ccc(Cl)c(S(=O)(=O)N2CCOCC2)c1	4	-12	-11	384*	-3	0
CC(C)(C)CN1CCC(Oc2cccc(C(=O)N3CCC[C@H]3CO)c2)CC1	-7	-12	-17	12	-10	nt
COc1cc(OC)c(OC)cc1/C=C1\CC(C)C/C(=C\c2cc(OC)c(OC)cc2OC)C1=O (centres undefined)	nt	nt	nt	-3	-7	nt
COc1ccc(NC(=O)c2ccc(-n3cncn3)c([N+](=O)[O-])c2)cc1	-18	-7	1	901*	-9	-1[21 µM]
CC(=O)C(C(c1ccccc1)c1c[nH]c2ccccc12)[N+](=O)[O-] (centres undefined)	36	37	38	402*	19	-1
O=C(c1cc(-c2ccccc2)nc2ccccc12)N1CCOCC1	5	-3	-8	80	-27	nt
CCOC(=O)CNC(=O)c1c(C)nn(C)c1Cl	2	20	2	669*	1	1
COc1ccc(C(=O)NC2CCCc3c2cnn3-c2ccccc2F)o1 (centres undefined)	26	36	16	73	-13	nt
COc1ccc(N2CCN(c3cc(C)c4ccc(C)cc4n3)CC2)cc1	5	11	21	141	2	nt
O=C(COC(=O)COc1ccc2c(c1)CCC2)Nc1ccccc1C(F)(F)F	1	7	-8	-9	-1	nt
CCC(=O)c1ccc(OCC(=O)OCC(=O)NCCCc2ccccc2)cc1	2	12	3	1	-85	nt
CC(C)(C)C(=O)NC1(C(F)(F)F)NC(=O)N(c2ccccc2F)C1=O (centres undefined)	-11	10	-5	483*	-9	0
CN(C)c1ccc(CN(Cc2ccco2)C(=O)c2ccco2)cc1	5	20	29	366*	2	0
CC(C)C(=O)Nc1cccc(-c2nc3ncccc3o2)c1	1	25	8	+	14	1
Cc1cc(C)n2nc(SCC(=O)NC3CCCC(C)C3C)nc2n1 (centres undefined)	5	1	8	517*	2	0
